This note sets out measurements from PubChem BioAssay (NCI).

This is part of a sample that, as a whole, favours compounds with a hit. Of some 83,000 tested, about 20% had one in any assay.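 Cells were grown in 96-well plates and exposed to the test compound at a single concentration for 48 hours; results are reported as percent growth, with values below 10 considered active.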 Values without a mark were called inactive. The source made the active and inactive calls.

Some test systems named below: NCI-H23 lung; NCI-H226 lung; NCI-H322M lung; HOP-62 NSCLC; NCI-H460 lung; HOP-92 NSCLC; NCI-H522 lung; A549/ATCC NSCLC; 786-0 renal; COLO 205 colon; DU-145 prostate; MALME-3M melanoma; MDA-MB-231 breast; RXF 393 renal; SF-268 CNS; SF-539 CNS; UACC-257 melanoma; M14 melanoma; K-562 leukemia; SF-295 CNS.
Common to all, as to assay: NCI-60 one-dose screen, 48 h (100 = growth as untreated, 0 = no growth, -100 = all killed)
Common to all, as to conditions: 10 µM unless noted

On to `CN1CCN(c2ccc(N3Cc4ccccc4OC4=C3C(=O)c3c(O)ccc(O)c3C4=O)cn2)CC1`, for which the growth in the experiment with NCI-H23 lung is -23.2% (active); with NCI-H226 lung, 35.2%; in the experiment on NCI-H322M lung, 4.57% (active); with HOP-62 NSCLC, 1.99% (active); with NCI-H460 lung it was -22.4% (active); with HOP-92 NSCLC, -58.7% (active). The growth is -53.3% (active) in the experiment on NCI-H522 lung; -4.29% (active) in the experiment with A549/ATCC NSCLC; -77.4% (active) with 786-0 renal; -77.1% (active) with COLO 205 colon; -95.9% (active) in the experiment with DU-145 prostate; -84.2% (active) in the experiment with MALME-3M melanoma. Besides, the growth is -75.1% (active) in the experiment with MDA-MB-231 breast; -93.6% (active) in the experiment on RXF 393 renal; -6.04% (active) with SF-268 CNS; -58.3% (active) with SF-539 CNS; -88.9% (active) in the experiment with UACC-257 melanoma; -76.8% (active) in the experiment on M14 melanoma.

Consider `CC1CN(CCCOC(=O)Nc2ccc(Cl)cc2)CCN1C(C)(C)C` (configuration not stated), for which the growth with NCI-H23 lung was 101%; in the experiment with NCI-H226 lung, 96.4%; with NCI-H322M lung it was 96.5%; with HOP-62 NSCLC, 112%; with NCI-H460 lung it was 106%; in the experiment on HOP-92 NSCLC, 133%. The growth was 97.5% in the experiment on NCI-H522 lung; 103% in the experiment with A549/ATCC NSCLC; 99.3% in the experiment with 786-0 renal; 102% in the experiment on COLO 205 colon; 90.8% in the experiment on K-562 leukemia; 102% in the experiment on MALME-3M melanoma. The growth with MDA-MB-231 breast is 102%; in the experiment with RXF 393 renal, 126%; in the experiment on SF-268 CNS, 106%; in the experiment with SF-295 CNS it was 107%; in the experiment with SF-539 CNS it was 125%; in the experiment on UACC-257 melanoma, 108%. For the same compound, in the experiment on M14 melanoma, the growth was 99.7%.

For `O=c1c2sc3ccccc3c2nnn1-c1ccc(F)c(Cl)c1`, the growth is 73% in the experiment with NCI-H23 lung; 34.3% in the experiment on NCI-H226 lung; 49.4% with NCI-H322M lung; -15% (active) with HOP-62 NSCLC; 10.4% in the experiment with NCI-H460 lung; -1.07% (active) in the experiment with HOP-92 NSCLC. The growth in the experiment with NCI-H522 lung was 64.5%; with A549/ATCC NSCLC it was 30.3%; with 786-0 renal, 31.9%; with COLO 205 colon it was 41.9%; in the experiment on K-562 leukemia it was 49.7%; with MALME-3M melanoma, 58%. Also, the growth in the experiment with MDA-MB-231 breast is 27.5%; in the experiment with RXF 393 renal, 47.3%; with SF-295 CNS, 4.36% (active); with SF-539 CNS it was 65.4%; with UACC-257 melanoma it was 64.1%; with M14 melanoma, 74.7%.

`Clc1ccccc1Nc1nnc(-c2ccncc2)s1`: the growth was 102% in the experiment with NCI-H23 lung; 101% in the experiment on NCI-H226 lung; 93.7% in the experiment on NCI-H322M lung; 118% in the experiment on HOP-62 NSCLC; 99.7% with NCI-H460 lung; 93.9% in the experiment on HOP-92 NSCLC. Also, the growth in the experiment with NCI-H522 lung is 98.6%; in the experiment on A549/ATCC NSCLC, 95%; with 786-0 renal it was 80.2%; with COLO 205 colon, 114%; in the experiment with K-562 leukemia, 101%; in the experiment on MALME-3M melanoma, 109%. Further, the growth was 108% in the experiment with MDA-MB-231 breast; 107% in the experiment with RXF 393 renal; 105% in the experiment on SF-268 CNS; 88.7% in the experiment on SF-295 CNS; 108% in the experiment with SF-539 CNS; 108% in the experiment on UACC-257 melanoma. For the same compound, in the experiment with M14 melanoma, the growth is 104%.

As to `SCc1ccc(CS)cc1`, the growth with NCI-H23 lung was 106%; with NCI-H226 lung, 109%; in the experiment on NCI-H322M lung, 98.2%; in the experiment with HOP-62 NSCLC, 102%; in the experiment on NCI-H460 lung it was 108%; with HOP-92 NSCLC, 77.2%. Further, the growth in the experiment on NCI-H522 lung is 108%; with A549/ATCC NSCLC it was 110%; in the experiment on 786-0 renal, 98.1%; in the experiment on COLO 205 colon it was 116%; with DU-145 prostate, 116%; with MALME-3M melanoma, 106%. In addition, the growth in the experiment with MDA-MB-231 breast is 123%; in the experiment on RXF 393 renal it was 112%; in the experiment on SF-295 CNS, 109%; in the experiment with SF-539 CNS, 104%; in the experiment on UACC-257 melanoma it was 114%; with M14 melanoma it was 106%.

On to `Clc1cn2cc(-c3ccc(Cl)c(Cl)c3Cl)nc2s1`, for which the growth in the experiment with NCI-H23 lung was 92.7%; in the experiment with NCI-H226 lung it was 90.1%; in the experiment with NCI-H322M lung it was 91.9%; with HOP-62 NSCLC, 86.7%; with NCI-H460 lung, 109%; with HOP-92 NSCLC it was 85.8%. The growth with NCI-H522 lung was 91.4%; in the experiment with A549/ATCC NSCLC it was 103%; in the experiment on 786-0 renal, 99.9%; with DU-145 prostate, 117%; in the experiment with K-562 leukemia it was 92.6%; in the experiment with MALME-3M melanoma it was 101%. Further, the growth with MDA-MB-231 breast is 98.5%; in the experiment on RXF 393 renal, 99.8%; in the experiment with SF-268 CNS, 103%; with SF-295 CNS, -71.5% (active); in the experiment on SF-539 CNS, 105%; in the experiment with UACC-257 melanoma it was 112%. Also, the growth with M14 melanoma was 95.3%.

Consider `Fc1ccc(-c2ccnc3nc(-c4ccncc4)nn23)cc1`, for which the growth in the experiment with NCI-H23 lung is 112%; in the experiment on NCI-H226 lung, 102%; in the experiment on NCI-H322M lung, 99.4%; in the experiment with HOP-62 NSCLC it was 113%; with NCI-H460 lung, 104%; in the experiment on HOP-92 NSCLC, 120%. Also, the growth in the experiment on NCI-H522 lung was 107%; in the experiment on A549/ATCC NSCLC it was 98.4%; in the experiment on 786-0 renal, 88.8%; in the experiment with DU-145 prostate it was 101%; in the experiment on K-562 leukemia it was 98.1%; with MALME-3M melanoma, 114%. The growth in the experiment on MDA-MB-231 breast was 113%; with RXF 393 renal it was 105%; with SF-268 CNS, 97.1%; in the experiment with SF-295 CNS, 111%; in the experiment on SF-539 CNS, 101%; in the experiment with UACC-257 melanoma, 111%. Besides, in the experiment on M14 melanoma, the growth is 107%.

`CC[C@H](Nc1nc(N)nc(C2CC2)c1C#N)c1nc2cccc(NCc3ccc(C(=O)NO)cc3)c2c(=O)n1-c1ccccc1`: the growth was -14.8% (active) in the experiment with NCI-H23 lung; -21.9% (active) in the experiment on NCI-H226 lung; 21.3% in the experiment on NCI-H322M lung; 5.11% (active) in the experiment with HOP-62 NSCLC; -15.1% (active) with NCI-H460 lung; -14% (active) with HOP-92 NSCLC. Moreover, the growth with NCI-H522 lung was -29.6% (active); with A549/ATCC NSCLC it was -30.6% (active); in the experiment on 786-0 renal it was -9.68% (active); in the experiment with DU-145 prostate it was -29.3% (active); with K-562 leukemia it was -14% (active); in the experiment on MALME-3M melanoma, -2.35% (active). For the same compound, the growth with MDA-MB-231 breast is 2.7% (active); with RXF 393 renal it was -15.2% (active); in the experiment on SF-268 CNS, 4.22% (active); in the experiment with SF-295 CNS it was -26.9% (active); in the experiment on SF-539 CNS, -0.037% (active); in the experiment on UACC-257 melanoma, -2.7% (active). Also, the growth in the experiment on M14 melanoma is -18.6% (active).

With `O=C(C(Br)C(Br)c1ccccc1)C(Br)C(Br)c1ccccc1` (configuration not stated), the growth in the experiment with NCI-H23 lung is 8.99% (active); in the experiment with NCI-H226 lung it was -36.5% (active); in the experiment with NCI-H322M lung, 84.2%; in the experiment on HOP-62 NSCLC, 3.69% (active); with NCI-H460 lung, 64%; in the experiment with HOP-92 NSCLC, -60.7% (active). The growth with NCI-H522 lung was -90.6% (active); in the experiment with A549/ATCC NSCLC it was 29.4%; with 786-0 renal, -62.7% (active); in the experiment on DU-145 prostate, -26.4% (active); in the experiment on K-562 leukemia, -17.5% (active); with MALME-3M melanoma, -69.5% (active). Also, the growth in the experiment with MDA-MB-231 breast was -16.5% (active); in the experiment on RXF 393 renal, -85.1% (active); in the experiment on SF-268 CNS it was -1.83% (active); with SF-539 CNS, -42.5% (active); with UACC-257 melanoma, -67.3% (active); in the experiment on M14 melanoma, 1.62% (active).
